D2 PAM-1 – Beta-Arrestin HTS for Positive Allosteric Modulators of the Human D2 Dopamine Receptor: Potentiators; D(2) dopamine receptor (Homo sapiens), P14416; potentiation, % (test concentration not listed); DiscoveRx D2 beta-arrestin cells, luminescence, 90 min; 100% = 57 uM dopamine signal; 360,000 tested, 0.23% active; in the data active means potentiation above about 50%; inconclusive means mostly about 30% to 49%
Target sequence (P14416 whole entry, looked up): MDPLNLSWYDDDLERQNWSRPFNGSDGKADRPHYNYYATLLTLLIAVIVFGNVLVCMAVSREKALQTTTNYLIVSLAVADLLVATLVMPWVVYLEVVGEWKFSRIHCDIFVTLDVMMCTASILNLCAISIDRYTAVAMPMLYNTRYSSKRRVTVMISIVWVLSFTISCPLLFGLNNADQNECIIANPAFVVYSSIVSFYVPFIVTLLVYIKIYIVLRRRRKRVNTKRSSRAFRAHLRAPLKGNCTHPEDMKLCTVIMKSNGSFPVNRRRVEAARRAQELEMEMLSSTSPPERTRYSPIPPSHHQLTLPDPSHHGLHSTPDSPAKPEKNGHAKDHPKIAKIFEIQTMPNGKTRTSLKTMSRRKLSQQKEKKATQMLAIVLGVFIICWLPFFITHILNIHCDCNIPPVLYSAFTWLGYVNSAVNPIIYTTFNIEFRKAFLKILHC
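PathHunter beta-arrestin assay in DiscoveRx D2 cells. Compounds were added with an EC20 of dopamine (50 nM final) for 90 min at 37 deg C. Luminescence was read 1 h after detection reagent, with 57 uM dopamine as the EC100 control.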
D2 ag-1 – HTS Assay for Allosteric Agonists of the Human D2 Dopamine Receptor: Primary Screen for Agonists; HEK293 T-REx D2 cells, calcium flux agonist mode; AID 485358, 2010; activation, % at 2 µM; 340,000 tested, 0.53% active;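 active means activation over 3 SD above normal in the single-dose calcium agonist read, cut at about 30% in these data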; further: 0% is about no effect
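Agonism scored from kinetic calcium signal (1 read/sec, 180 s) following compound pin transfer, after a 10 s baseline. Cells: HEK293 Trex line expressing inducible D2 receptor coupled to calcium, dye-loaded after overnight culture at 30 C.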
D2 ag-2 – Beta-Arrestin HTS for Positive Allosteric Modulators of the Human D2 Dopamine Receptor: Agonists. DiscoveRx PathHunter D2 beta-arrestin, luminescence, 90 min; 100% = 57 uM dopamine signal. 360,000 tested, 0.084% active. AID 624465, 2012. activation, % (no concentration beside the values). D(2) dopamine receptor (Homo sapiens), P14416; in the data active means activation above about 40%; inconclusive means between about 15% and that limit
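Agonist mode: compounds alone added to overnight-plated D2 PathHunter cells for 90 min at 37 C, with 57 uM final dopamine (EC100) defining full response. Beta-arrestin recruitment detected by chemiluminescent reagent, read after 1 h at ambient temperature.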
D2 antagonist – HTS Assay for Allosteric Antagonists of the Human D2 Dopamine Receptor: Primary Screen for Antagonists; HEK293 TREx D2 cells, calcium flux, dopamine EC80; D(2) dopamine receptor (Homo sapiens), P14416; inhibition, % at 10 µM; AID 485344, 2010; 340,000 tested, 2% active; in the data active means inhibition above about 30%; inactive means below that, where a call was filed; further: 0% is about no effect
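Overnight-induced (tetracycline, 30 C) HEK293 T-REx cells carrying force-coupled D2 receive a no-wash calcium dye, then compound, then EC80 dopamine at 180 s; signals are read kinetically throughout.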
D2 PAM-2 – HTS Assay for Positive Allosteric Modulators of the Human D2 Dopamine Receptor: Primary Screen for Potentiators; HEK293 T-REx D2, calcium flux, EC20 dopamine potentiation; potentiation, % at 10 µM; 340,000 tested, 0.34% active; AID 485347, 2010;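 active means potentiation over 3 SD above the plate norm, cut at about 30% in these data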; further: 0% is about no effect
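Tetracycline-induced Hek293 Trex D2 cells, force-coupled to calcium, loaded with no-wash calcium dye. Compound added with 180 s kinetic read for agonism, then EC20 dopamine and a further 180 s read for potentiation.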
* hit, by the source's call; ? = inconclusive; . = no result shown. In the library only some 2.4% were active in any assay of this set; here they are far more common.

SMILES | D2 PAM-1 | D2 ag-1 | D2 ag-2 | D2 antagonist | D2 PAM-2
CCc1nnc(NC(=O)CSc2nnc(-c3ccncc3)n2C)s1 | -5 | 1 | -3 | -16 | 31*
COc1ccccc1CN1CCN(Cc2ccc3ccccc3c2)CC1 | -10 | 1 | -8 | 68* | -28
O=C(Nc1ccc(Cl)c(C(F)(F)F)c1)C(Cc1ccccc1)NS(=O)(=O)c1cccc2nsnc12 (stereo not drawn) | . | 0 | . | . | -2
O=C(Nc1cccc(-c2cscn2)c1)C1CCN(Cc2ccc(CO)o2)CC1 | -18 | 1 | -2 | -2 | -19
COc1cc(C(C)=O)ccc1OCC(O)CN1CCN(c2ccc(C)cc2C)CC1 (stereo not drawn) | -14 | -2 | -2 | 4 | -20
CCCCN(C(=O)c1ccc2c(c1)OCO2)C1CCS(=O)(=O)C1 (stereo not drawn) | 0 | 2 | -3 | -26 | 2
CCOc1ccc(C(N)=O)cc1OC | -23 | 1 | -3 | 13 | 58*
O=[N+]([O-])c1ccc(Sc2ccncn2)c([N+](=O)[O-])c1 | -16 | . | ? | . | .
COc1ccc(C2=Nc3ccc(Br)cc3C(c3ccccc3)N2CC(=O)NN)cc1 (stereo not drawn) | -32 | . | -2 | . | -26
O=C(O)c1ccccc1NS(=O)(=O)c1ccc2ccccc2c1 | 13 | -2 | -2 | 2 | 32*
COc1ccc(OCc2cc(C(=O)N[C@H]3CCCCNC3=O)no2)c(Cl)c1 | 21 | 0 | -1 | 16 | -3
O=C(c1cccc(Br)c1)N1CCN(c2ccc(N3CCOCC3)nn2)CC1 | -8 | 0 | -3 | 33* | -15
O=C(CCSCCC(=O)NCc1ccccc1)NCc1ccccc1 | 10 | 1 | -2 | 11 | 0
CCCN(Cc1cccs1)C(=O)Nc1cc(Cl)ccc1C | . | 0 | . | . | 3
O=C(NCc1cccnc1)c1ccc(COc2ccccc2Br)cc1 | -11 | -2 | 5 | 53* | -22
COc1ccc(OC)c(NCc2nnc(-c3ccccc3)o2)c1 | -3 | 0 | -1 | -22 | 0
Cc1ccc(NC(=O)CN(C)C(=O)c2ccc(COc3ccccc3)cc2)cc1 | 0 | -1 | -5 | -2 | -1
Cc1cc(C)c(NC(=O)CCCn2c(C)c3cnn(-c4ccccc4)c(=O)c3c2C)c(C)c1 | . | -1 | . | . | -11
O=C(C1CCN(CCCc2ccccc2)CC1)N(CCc1ccccc1)Cc1ccccc1 | -20 | 5 | 0 | 39* | -23
Cc1ccc(Cc2cnc(NC(=O)c3ccc4c(c3)CC(c3ccccc3)OC4=O)s2)cc1 (stereo not drawn) | . | -1 | . | . | 10
COc1ccc(C(=O)O/N=C(\N)c2cccc(C)c2)cc1OC | 27 | 0 | ? | -3 | 9
c1ccc(-c2ccccc2OCCCN2CCOCC2)cc1 | -15 | 0 | -1 | 10 | 13
Cc1ccc(NC(=O)COc2cccc3c2OC(C)(C)C3)c(O)c1 | -13 | -1 | -2 | 30* | -3
CCOc1cc2[nH]c(=O)n(CCC(=O)NCCc3ccc(OC)c(OC)c3)c(=O)c2cc1OCC | 7 | 0 | -1 | -3 | 35*
COc1cccc(Cn2c(-c3nonc3NC(C)=O)nc3ccccc32)c1 | . | -1 | . | . | -1
SMILES | D2 PAM-1 | D2 ag-1 | D2 ag-2 | D2 antagonist | D2 PAM-2
COc1ccc(CCC(C)NC2C3CC4CC(C3)CC2C4)cc1 (stereo not drawn) | -15 | 1 | -1 | 40* | -18
COc1ccc(C(=O)NNC(=O)C(=O)Nc2ccc(C)cc2)cc1 | -8 | -3 | -8 | 9 | .
O=C(CN1CCN(c2ccc([N+](=O)[O-])cc2Cl)CC1)N1CCOCC1 | 1 | 0 | -1 | -9 | -4
COc1ccc(C)cc1NC(=O)c1ccc2c(c1)N(Cc1cccc(Cl)c1)C(=O)c1ccccc1S2=O (stereo not drawn) | . | . | . | . | 24
Cc1nn(-c2ccc(N3CCCCC3)nn2)c(C)c1CCC(=O)NCc1ccc(Cl)cc1 | . | 0 | . | . | -2
Cc1nc2c(-c3ccccc3)c(C)nn2c(C)c1CCC(=O)NCc1ccccc1Cl | . | -2 | . | . | -6
N/C(Cc1ccc([N+](=O)[O-])cc1)=N\OC(=O)c1ccc(Br)cc1 | 171* | -1 | ? | 12 | -10
O=S(=O)(NCCc1csc(-c2cccnc2)n1)c1cccc(F)c1 | -6 | 0 | 0 | -1 | -4
Cc1cc(C)c(S(=O)(=O)N2CCC(n3c(C(F)(F)F)nc4cccnc43)CC2)c(C)c1 | . | 0 | . | . | 7
CCOc1ccc(N2CC(C(=O)N3CCCc4ccccc43)CC2=O)cc1 (stereo not drawn) | 2 | -3 | 0 | 56* | .
O=C(Cn1c(-c2ccco2)nc2ccccc21)N1CCCCC1 | -12 | 1 | -3 | 46* | 8
COc1cc2[nH]cc(C(=O)NCCc3ccccc3)c(=O)c2cc1OC | -3 | -2 | 3 | -16 | 39*
COc1ccc(/C(N)=N/OC(=O)c2cccc([N+](=O)[O-])c2)cc1 | 25 | -1 | 8 | 13 | -4
COc1ccc(CCNC(=O)CCc2cn(Cc3ccc(F)cc3)c3ccccc23)cc1OC | . | -1 | . | . | 5
COCCCNCCOc1ccccc1-c1ccccc1 | -13 | 2 | -1 | 93* | -33
COc1ccc(Cl)c2c1[nH]c1nc(SCc3ccccn3)nnc12 | -17 | -1 | 1 | 43* | -10
COc1ccccc1-n1nnnc1SCc1ccccc1 | -17 | -1 | 5 | 12 | -6
CCS(=O)(=O)N1CCN(c2ccccc2F)CC1 | -6 | 1 | -3 | -2 | 3
O=C(Nc1nc2ccccc2n1CCN1CCCCC1)C1CCCCC1 | -10 | -1 | -1 | 42* | -19
Cc1ccc(CNC(=O)CCS(=O)(=O)c2ccc3c(c2)oc(=O)n3C)cc1 | 4 | -1 | 2 | 30* | 7
CCOc1ccc(CN(C)CC(=O)Nc2ccc3c(c2)CCC3)cc1OC | -9 | 2 | -1 | 30* | -2
c1ccc(-c2csc(=Nc3cccnc3)n2CC2CCCO2)cc1 (stereo not drawn) | -17 | -1 | -2 | 30* | 1
N#CCCCSc1ncccc1-c1nc2ccccc2[nH]1 | 1 | 0 | 0 | -6 | 4
CCN(CC)CCOC(=O)c1ccc(NC(=O)CSc2nnc(-c3cccs3)n2CC)cc1 | 74* | . | 13 | . | .
O=C1C2CCCCN2C(=O)N1CCCCN1CCN(c2cccc(C(F)(F)F)c2)CC1 (stereo not drawn) | -3 | . | -1 | . | .
